The subject of assay [1] is DLD1. Kind of assay: cell viability (CellTiter-Glo) relative to plate median (fraction of plate median); higher = more viable cells. The settings on record: 5 µM; treatment time 24 h; reporter: 7TFP. Put shortly:
(§1)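 Normalisation used webcellHTS2 in additive mode without log transformation, scaling each well's luminescence to the plate median. The luminescence was firefly luciferase or CellTiterGlo, read on a Tecan F500 from parallel plates of colorectal cancer cells stably transduced with lentiviral TCF/Wnt firefly luciferase reporters. Those cells had been given library compounds at a final 5 µM for 24 h, and two independent replicates were averaged.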
On the technique in general: In ATP-based viability assays light output follows the ATP content of the culture.

Assay [2] relates to HCT116. The assay is described as above. Conditions: 5 µM; treatment time 24 h; reporter: TCF4/Wnt. Put shortly: as §1
Assay [3] relates to SW480. The description is as above. Conditions: 5 µM; treatment time 24 h; reporter: 7TFP. Put shortly: as §1
In assay [4] the test system is DLD1. Kind of assay: TCF/Wnt firefly luciferase reporter signal relative to plate median (fraction of plate median); higher = higher Wnt reporter signal. The settings on record: 5 µM; treatment time 24 h; reporter: 7TFP. Put shortly:
as §1
(In general: A reporter such as luciferase makes a cellular process visible.)

Assay [5] concerns SW480. The description is as above. The settings on record: 5 µM; treatment time 24 h; reporter: 7TFP. Put shortly:
as §1

The structures appear in SMILES notation. ± gives the standard deviation of the averaged measurements.

As to `COc1ccc2c(c1)OC/C(=C\c1ccc(OC)c(O)c1)C2=O`, the cell viability in assay [1] is 0.933 ± 0.054; in assay [2] it was 1.02; in assay [3], 1.03 ± 0.035. Moreover, the “TCF/Wnt firefly luciferase reporter signal” value in assay [4] amounted to 0.972 ± 0.11; in assay [5] it was 0.98 ± 0.086.

As to `CC(=O)OCC(=O)[C@@]1(O)CC[C@H]2[C@@H]3CCC4=CC(=O)CC[C@]4(C)[C@H]3C(=O)C[C@@]21C`, the values for the cell viability in assay [1], in assay [2] and in assay [3] were 1.04 ± 0.021, 1 ± 0.079 and 1.12 ± 0.12, respectively. Also, the results for the “TCF/Wnt firefly luciferase reporter signal” value in assay [4] and in assay [5] were 1.05 ± 0.021 and 1.04 ± 0.13, respectively.

With `CN(C)CCc1c[nH]c2ccc(CS(=O)(=O)N3CCCC3)cc12`, the cell viability in assay [1] worked out at 0.875 ± 0.04; in assay [2] it was 0.929 ± 0.088; in assay [3], 0.999 ± 0.086. Besides, the “TCF/Wnt firefly luciferase reporter signal” value in assay [4] worked out at 1.17 ± 0.035; in assay [5], 1.06 ± 0.088.

Consider `COC(=O)C1=CO[C@@H](O[C@@H]2O[C@H](CO)[C@@H](O)[C@H](O)[C@H]2O)[C@H]2[C@@H]1C(=O)C[C@@H]2C`, for which the cell viability in assay [1] is 1.03 ± 0.067; in assay [2], 0.992 ± 0.083; in assay [3], 0.982 ± 0.026. The “TCF/Wnt firefly luciferase reporter signal” value amounted to 1.08 ± 0.064 in assay [4] and 1.06 ± 0.021 in assay [5].

With `COc1cc(OC)c2ccc(=O)oc2c1`, the cell viability in assay [1] stood at 1.08 ± 0.057; in assay [2], 0.999 ± 0.2; in assay [3], 1.07. In addition, the “TCF/Wnt firefly luciferase reporter signal” value in assay [4] amounted to 1.02 ± 0.084; in assay [5], 1.01 ± 0.071.

As to `CC(=O)C12OC(C)(c3ccccc3)OC1CC1C3CCC4=CC(=O)CCC4(C)C3CCC12C` (stereo not given), the cell viability in assay [1] amounted to 0.963 ± 0.039; in assay [2] it was 0.987 ± 0.033; in assay [3], 0.976 ± 0.035. The “TCF/Wnt firefly luciferase reporter signal” value in assay [4] is 0.977 ± 0.061; in assay [5], 0.939 ± 0.067.

Regarding `Nc1cc(-c2ccncc2)c[nH]c1=O`, the cell viability turned out to be 1.03 ± 0.042 in assay [1], 0.99 ± 0.057 in assay [2] and 0.928 in assay [3]. Further, the “TCF/Wnt firefly luciferase reporter signal” value in assay [4] turned out to be 0.903 ± 0.032; in assay [5], 0.94 ± 0.054.

Take `O=C(O)/C=C(\CC(=O)O)C(=O)O`: the cell viability in assay [1] is 1.05 ± 0.014; in assay [2] it was 0.98 ± 0.018; in assay [3], 1 ± 0.011. The “TCF/Wnt firefly luciferase reporter signal” value in assay [4] was found to be 1.11 ± 0.035; in assay [5], 0.978 ± 0.059.

Take `Oc1ccc(/C=C/c2cc(O)cc(O)c2)cc1`: the cell viability is 0.995 ± 0.022 in assay [1], 1.05 ± 0.042 in assay [2] and 1.03 ± 0.098 in assay [3]. The results for the “TCF/Wnt firefly luciferase reporter signal” value in assay [4] and in assay [5] were 1.05 ± 0.05 and 0.891 ± 0.059, respectively.

`CCn1nc(C(=O)O)c(=O)c2cc3c(cc21)OCO3`: the cell viability amounted to 1.01 ± 0.035 in assay [1], 0.972 ± 0.015 in assay [2] and 0.988 ± 0.088 in assay [3]. Besides, the “TCF/Wnt firefly luciferase reporter signal” value in assay [4] amounted to 1 ± 0.11; in assay [5], 0.875 ± 0.14.

As for `Cc1occc(=O)c1O`, the cell viability in assay [1] is 0.962 ± 0.0099; in assay [2], 0.973 ± 0.039; in assay [3], 0.936 ± 0.021. For the same compound, the “TCF/Wnt firefly luciferase reporter signal” value was determined as 0.938 ± 0.1 in assay [4] and 0.85 ± 0.042 in assay [5].

As for `CN(C)CCOc1ccc(/C(=C(/CCCl)c2ccccc2)c2ccccc2)cc1`, the cell viability in assay [1] was determined as 0.947 ± 0.034; in assay [2] it was 1.02 ± 0.062; in assay [3], 0.977 ± 0.047. The “TCF/Wnt firefly luciferase reporter signal” value in assay [4] was 0.962 ± 0.12; in assay [5], 1.05 ± 0.073.

As for `O=C(O)c1cc(=O)c2c(OCC(O)COc3cccc4oc(C(=O)O)cc(=O)c34)cccc2o1`, the values for the cell viability in assay [1], in assay [2] and in assay [3] were 1.04 ± 0.06, 0.9275 ± 0.0021 and 1.09 ± 0.13, respectively. For the same compound, the “TCF/Wnt firefly luciferase reporter signal” value in assay [4] is 0.902 ± 0.036; in assay [5], 1.01 ± 0.081.

`COc1cc(O)cc(OC)c1OC`: the results for the cell viability in assay [1], in assay [2] and in assay [3] were 1.01 ± 0.019, 1.01 ± 0.015 and 0.942 ± 0.074, respectively. Also, the “TCF/Wnt firefly luciferase reporter signal” value came out at 0.941 ± 0.021 in assay [4] and 0.978 ± 0.0028 in assay [5].

In the case of `Cc1c(C)c2c(c(C)c1O)CCC(C)(CCCC(C)CCCC(C)CCCC(C)C)O2` (stereo not drawn) [alpha-TOCHOPHEROL], the cell viability in assay [1] was found to be 0.963 ± 0.012; in assay [2], 0.97 ± 0.085; in assay [3] it was 1.01 ± 0.017. The “TCF/Wnt firefly luciferase reporter signal” value in assay [4] turned out to be 1.07 ± 0.014; in assay [5], 1.01 ± 0.16.

With `COc1ccc2c(c1)[C@@]1(C)CCC(=O)C[C@H]1CC2` [5beta-12-METHOXY-4,4-BISNOR-8,11,13-PODOCARPATRIEN-3-ONE], the results for the cell viability in assay [1], in assay [2] and in assay [3] were 0.9975 ± 0.0035, 1.07 ± 0.071 and 1.01 ± 0.037, respectively. Moreover, the “TCF/Wnt firefly luciferase reporter signal” value in assay [4] came to 1.18 ± 0.2; in assay [5], 1.05 ± 0.057.

Turning to `C/C=C/c1ccc(OC)cc1`, the cell viability in assay [1] turned out to be 1.07 ± 0.021; in assay [2], 0.987 ± 0.047; in assay [3], 1.03 ± 0.062. For the same compound, the “TCF/Wnt firefly luciferase reporter signal” value amounted to 0.925 ± 0.12 in assay [4] and 0.943 ± 0.0014 in assay [5].

Consider `NS(=O)(=O)c1cc2c(cc1Cl)N=C(CSCc1ccccc1)NS2(=O)=O`, for which the cell viability in assay [1] was 0.974 ± 0.079; in assay [2], 1.08 ± 0.014; in assay [3], 0.974 ± 0.066. Moreover, the “TCF/Wnt firefly luciferase reporter signal” value in assay [4] amounted to 0.861 ± 0.04; in assay [5] it was 1.03 ± 0.042.

Turning to `O=C1O[C@H](CO)[C@@H](O)[C@H](O)[C@H]1O`, the cell viability in assay [1] is 1.005 ± 0.0071; in assay [2], 1.035 ± 0.0071; in assay [3], 1.085 ± 0.0071. In addition, the figures for the “TCF/Wnt firefly luciferase reporter signal” value in assay [4] and in assay [5] were 0.949 ± 0.051 and 0.945 ± 0.13, respectively.

Consider `Clc1ccc2c(c1)C(N1CCNCC1)=Nc1ccccc1O2`, for which the cell viability was found to be 1.045 ± 0.0071 in assay [1], 1.085 ± 0.0071 in assay [2] and 0.995 ± 0.021 in assay [3]. Further, the “TCF/Wnt firefly luciferase reporter signal” value in assay [4] worked out at 0.789 ± 0.058; in assay [5] it was 0.905 ± 0.042.

`OC[C@H]1O[C@H]([S-])[C@H](O)[C@@H](O)[C@@H]1O.[Au+]`: the cell viability is 0.945 ± 0.21 in assay [1], 0.921 ± 0.019 in assay [2] and 1.11 ± 0.021 in assay [3]. The “TCF/Wnt firefly luciferase reporter signal” value in assay [4] was found to be 0.891 ± 0.12; in assay [5] it was 0.265 ± 0.088.

`Cc1cn([C@H]2C[C@H](N=[N+]=[N-])[C@@H](CO)O2)c(=O)[nH]c1=O`: the cell viability in assay [1] worked out at 0.976 ± 0.012; in assay [2], 0.958 ± 0.018; in assay [3] it was 1 ± 0.022. Moreover, the results for the “TCF/Wnt firefly luciferase reporter signal” value in assay [4] and in assay [5] were 0.874 ± 0.02 and 0.928 ± 0.011, respectively.

Consider `COc1ccc(-c2coc3c(O)c(OC)ccc3c2=O)cc1`, for which the cell viability came to 0.969 ± 0.073 in assay [1], 0.984 ± 0.08 in assay [2] and 0.99 ± 0.014 in assay [3]. Moreover, the “TCF/Wnt firefly luciferase reporter signal” value in assay [4] came to 1 ± 0.12; in assay [5], 1.01 ± 0.095.

Consider `COc1ccccc1OCC(O)COC(N)=O` (stereo not given), for which the cell viability in assay [1] is 1.02 ± 0.076; in assay [2], 1.01 ± 0.089; in assay [3] it was 0.995 ± 0.035. Further, the “TCF/Wnt firefly luciferase reporter signal” value in assay [4] is 0.982 ± 0.054; in assay [5], 0.967 ± 0.047.

On to `C=CC1=C(C(=O)O)N2C(=O)[C@@H](NC(=O)/C(=N\O)c3csc(N)n3)[C@H]2SC1`, for which the cell viability in assay [1] turned out to be 0.911 ± 0.11; in assay [2], 1.04 ± 0.1; in assay [3], 0.963 ± 0.025. Also, the results for the “TCF/Wnt firefly luciferase reporter signal” value in assay [4] and in assay [5] were 0.941 ± 0.052 and 0.969 ± 0.072, respectively.

Regarding `CC[C@@H](CO)NCCN[C@@H](CC)CO`, the cell viability came out at 0.963 ± 0.12 in assay [1], 1.03 ± 0.021 in assay [2] and 1.02 ± 0.059 in assay [3]. Besides, the “TCF/Wnt firefly luciferase reporter signal” value in assay [4] worked out at 1.2 ± 0.05; in assay [5], 1.19 ± 0.035.

`O=C(O)c1ccc2c(c1)OCO2`: the values for the cell viability in assay [1], in assay [2] and in assay [3] were 0.927 ± 0.12, 1.09 ± 0.078 and 0.948 ± 0.033, respectively. Besides, the figures for the “TCF/Wnt firefly luciferase reporter signal” value in assay [4] and in assay [5] were 0.927 ± 0.022 and 0.866 ± 0.12, respectively.

For `NC(=O)c1ccc[n+]([C@@H]2O[C@H](COP(=O)([O-])OP(=O)(O)OC[C@H]3O[C@@H](n4cnc5c(N)ncnc54)[C@H](O)[C@@H]3O)[C@@H](O)[C@H]2O)c1`, the cell viability in assay [1] is 0.955 ± 0.11; in assay [2], 0.956 ± 0.09; in assay [3], 0.942 ± 0.027. Also, the “TCF/Wnt firefly luciferase reporter signal” value in assay [4] was 1.1 ± 0.057; in assay [5], 1.24 ± 0.071.
